Active and inactive are the calls of the source. The calls were made as follows: active = hit-call score of the fitted dose curve at least 0.9, where 1 is the maximum; inconclusive = response in the unintended direction; inactive = score below 0.9.
molecular target: D(1A) dopamine receptor (Homo sapiens) (UniProt P21728); assay: ERF_FR_GPCR_hDRD1: Eurofins (ERF) G Protein-Coupled Receptor (GPCR) Radioligand Binding LeadHunter Assay for human Dopamine Receptor D1 Antagonism, conducted at France lab site
Protocol: ERF_FR_GPCR_hDRD1 is a biochemical, single-readout assay that uses extracted gene-proteins in a cell-free assay. Measurements were taken 1 hour after chemical dosing in a 96-well plate. See D1 Human Dopamine GPCR Binding (Antagonist Radioligand) Assay, Cerep.ERF_FR_GPCR_hDRD1 is an assay component calculated from the ERF_FR_GPCR_hDRD1 assay. It is designed to measure radioligand binding using a type of binding reporter as detected by scintillation counting with radiometry technology.Data from the assay component ERF_FR_GPCR_hDRD1 was analyzed at the assay endpoint, ERF_FR_GPCR_hDRD1, in the positive analysis fitting direction relative to DMSO as the negative control and baseline of activity. Using a type of binding reporter, loss-of-signal activity can be used to understand changes in binding as they relate to gene DRD1. To generalize the intended target to other relatable targets, this assay endpoint is annotated to the gpcr intended target family, where the subfamily is dopamine.
Human cells are incubated for 60 minutes at room temprature with [3H]SCH 23390 ligand (0.3 nM) and SCH 23390 as control inhibitor.Test Sample Requirements: Minimum for 1) Screen: 60 ul of 10 mM stock -OR- 1 mg (pre-weighed) for 10 uM final testing. 2) Dose Response: 90 ul of 10 mM stock -OR- 1 mg (pre-weighed) for a top concentration at 10 uM.

Sequence of D(1A) dopamine receptor (Homo sapiens) (P21728 whole entry, looked up): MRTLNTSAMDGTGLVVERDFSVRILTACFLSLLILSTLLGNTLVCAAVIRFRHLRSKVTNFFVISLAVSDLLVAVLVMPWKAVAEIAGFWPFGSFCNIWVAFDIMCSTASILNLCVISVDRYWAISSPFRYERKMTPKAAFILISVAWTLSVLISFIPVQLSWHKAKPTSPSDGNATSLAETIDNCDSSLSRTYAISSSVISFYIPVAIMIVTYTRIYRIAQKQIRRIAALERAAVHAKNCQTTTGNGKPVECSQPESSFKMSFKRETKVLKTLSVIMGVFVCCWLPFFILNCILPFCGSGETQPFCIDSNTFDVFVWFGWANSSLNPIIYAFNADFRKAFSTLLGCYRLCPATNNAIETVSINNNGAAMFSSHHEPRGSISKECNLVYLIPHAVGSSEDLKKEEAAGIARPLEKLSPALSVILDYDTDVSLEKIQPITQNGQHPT

Compound	AC50	outcome
O=C(/C=C/c1ccc(O)cc1)CC(=O)/C=C/c1ccc(O)cc1	1070 nM (active)	
COc1cc(CCC(=O)CC(=O)CCc2ccc(O)c(OC)c2)ccc1O		inactive
COc1cc(/C=C/C(=O)CC(=O)/C=C/c2ccc(O)c(OC)c2)ccc1O	2040 nM (active)	

Source: PubChem BioAssay AID2284158 (EPA ToxCast)
